High-throughput results (PubChem)
Cruzain noTriton – qHTS Assay for Promiscuous and Specific Inhibitors of Cruzain (without detergent) | Cruzipain (Trypanosoma cruzi), P25779 | purified cruzain, Z-FR-AMC fluorescence, no detergent | Potency, µM, most hits filed as inhibitors | 200,000 compounds, 2.3% hits; also: nearly all actives have a fitted effect of over 40% in size
Target sequence (P25779 123-467 limits assumed): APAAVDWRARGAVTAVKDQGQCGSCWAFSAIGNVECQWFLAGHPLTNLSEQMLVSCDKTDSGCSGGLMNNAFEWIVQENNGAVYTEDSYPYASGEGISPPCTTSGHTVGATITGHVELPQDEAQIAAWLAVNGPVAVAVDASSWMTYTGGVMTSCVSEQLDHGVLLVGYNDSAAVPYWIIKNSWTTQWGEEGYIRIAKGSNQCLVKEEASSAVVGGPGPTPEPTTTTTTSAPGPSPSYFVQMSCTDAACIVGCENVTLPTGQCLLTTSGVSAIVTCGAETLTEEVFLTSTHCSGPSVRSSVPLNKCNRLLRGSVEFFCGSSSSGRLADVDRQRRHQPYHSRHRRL
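Detergent-free condition (0.00005% Triton X-100) in acetate buffer pH 5.5 with DTT. 1.5 nM enzyme and compound were pre-mixed 15 min, then 2 uM Z-FR-AMC substrate added; reaction progress from fluorescence change between first and third reads (60 s).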
Cruzain inh Det – qHTS Assay for Promiscuous and Specific Inhibitors of Cruzain (with detergent) | Cruzipain (Trypanosoma cruzi), P25779 | purified cruzain, Z-FR-AMC fluorescence, 0.01% Triton | Potency, µM, hits mostly inhibitors | 200,000 compounds, 0.43% hits; also: nearly all actives have a fitted effect of over 40% in size
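Read-out: AMC fluorescence (360 nm excitation, 450 nm emission), four reads over 2 min, first-to-third difference used. Conditions: cruzain 1.5 nM, Z-FR-AMC 2 uM, pH 5.5 acetate, 5 mM DTT, 0.01% Triton X-100.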
Each line names hits and unclear results; the compound was inactive in the other large screens. Only some compounds are listed: those with a hit (about 2.4% of all), similar ones and a draw of the others. Calls follow the shape of the dose curve; as a rule, active = well fitted curve in the direction sought with a large enough effect; inconclusive = small, poorly fitted or top-dose-only effect, or another doubt; inactive = no such curve, though single readings can be large; an effect the other way counts as inactive or inconclusive.

CCOc1cc(C2Sc3ccccc3NC3=C2C(=O)c2ccccc23)ccc1O (stereo not drawn)	none
COc1ccc(CNc2nc(-c3ccoc3)nc3ccccc23)c(OC)c1	Cruzain noTriton 16µM
CCSc1nnc(NC(=O)c2csc3c2CCCC3)s1	Cruzain noTriton inconclusive
O=C1OC(c2ccc3c(c2)OCO3)N(C(=O)c2ccc(Cl)c(Cl)c2)c2ccccc21 (stereo not drawn)	Cruzain noTriton 32µM
CCCCN(CC)CCCNC(=O)c1sc2nc(C)cc(C)c2c1-n1cccc1	none
O=C(CCSCc1cccc(Cl)c1)NCCc1ccc(Cl)cc1	none
Cc1cccc(N2CCN(S(=O)(=O)c3cc(C(=O)Nc4ccc(Oc5ccccc5)cc4)ccc3F)CC2C)c1 (stereo not drawn)	none
CCc1ccc(NC(=O)c2cc(S(=O)(=O)N3CCCCCC3)ccc2F)cc1	none
COCCN(CCOC)c1nc(C)nc2c1nc(-c1ccccc1)n2CCN1CCCC1	none
CCCn1c2c(c(O)c(C(=O)NCc3ccccc3)c1=O)CCCC2	none
C/C(=N\Nc1cccc2ccccc12)c1c(O)n(Cc2ccccc2)c(=O)[nH]c1=O	Cruzain noTriton 10µM
Cc1cccc(C2=NN(c3ccccc3)[C@@H](C(=O)N3CCOC3=O)[C@@H]2c2ccc(Cl)cc2)c1	Cruzain noTriton 22.4µM
CCc1cc2c(=O)[nH]c(Cc3ccc(Cl)cc3)nc2s1	none
Cc1ccc(N(C(=O)Cn2nnc(-c3ccc(C)o3)n2)C(C(=O)NC2CCCC2)c2ccco2)cc1 (stereo not drawn)	Cruzain noTriton 25µM
Cc1ccc(CN2C(=O)C3CCCN3c3ccc(C#N)cc32)cc1 (stereo not drawn)	Cruzain noTriton 10µM
COc1ccc(C2=CSC(/N=C/c3ccc(F)cc3)=NN2)cc1	Cruzain noTriton 12.6µM
C#CCSC1=C(C#N)C(c2cccs2)C(C(=O)OCC)=C(C)N1 (stereo not drawn)	Cruzain noTriton 20µM
COCc1nnc(NC(=O)CCC2CCCCC2)s1	none
COCCN1CN=C(Nc2nc3ccccc3s2)NC1	Cruzain noTriton 15.8µM, Cruzain inh Det inconclusive
COc1ccc(C)cc1NS(=O)(=O)c1c(C(=O)N2CCCCCC2)c(C)n(C)c1C	Cruzain noTriton inconclusive
O=C(Cn1c(SCc2cccc(F)c2)nc2ccncc21)Nc1ccc(Cl)cc1F	none
CCOC(=O)c1sc(Nc2nc3cc4c(cc3s2)OCO4)cc1C	Cruzain noTriton 25.1µM
Cc1ccc(O)c(C(=O)c2cc(C(=O)NCc3ccccc3)c(=O)n(Cc3ccccc3)c2)c1	Cruzain noTriton inconclusive
O=c1cc(N=Nc2ccc(O)cc2)[nH]c(=O)[nH]1	none
O=C1CSC(c2cn(-c3ccccc3)nc2-c2cc3ccccc3o2)N1Cc1ccccc1 (stereo not drawn)	Cruzain noTriton inconclusive
CCOC(=O)c1sc(NC(=O)c2cc(-c3ccccc3C)nc3ccccc23)c(C#N)c1C	Cruzain noTriton 10µM
O=C1C2CCCN2c2ccc(S(=O)(=O)N3CCOCC3)cc2N1Cc1ccccc1F (stereo not drawn)	none
COc1ccc(NS(=O)(=O)c2cc(NC(=O)c3ccco3)ccc2N2CCCC2)cc1	Cruzain noTriton inconclusive
C/C(=N\NC(=O)C(=O)Nc1cccc(C(F)(F)F)c1)c1ccc(Cl)s1	Cruzain noTriton 15.8µM
O=C1C2=C(Nc3ccccc3SC2c2c(F)cccc2Cl)c2ccccc21 (stereo not drawn)	none
COCCCNC(=O)C(=O)NCC(c1ccc2c(c1)OCO2)N1CCOCC1 (stereo not drawn)	none
O=C(NC(=S)Nc1cccc(Cl)c1N1CCCCC1)c1ccc2c(c1)OCCO2	Cruzain noTriton 12.6µM
O=c1oc2cc(OCc3ccc(C(F)(F)F)cc3)ccc2cc1-c1ccccn1	none
CCOc1ccc(C2c3[nH]c4ccccc4c3CCN2C(=O)CSCc2ccc(F)cc2)cc1 (stereo not drawn)	Cruzain noTriton 10µM
O=C1C2CCCN2c2ccc(S(=O)(=O)N3CCOCC3)cc2N1Cc1cccc(C(F)(F)F)c1 (stereo not drawn)	none
Cn1cc(C(=O)NCN2CCCCC2)c2ccccc21	none
O=C(Nc1c(C(=O)c2ccccc2)oc2ccccc12)c1cc(-c2ccccc2O)n[nH]1	Cruzain noTriton 12.6µM
CCOc1ccccc1OCCCC(=O)OCC(=O)Nc1cccc(Cl)c1	none
COc1ccc(/C=N/c2c(-c3ccc(OC)cc3)nc3n2CCS3)cc1	Cruzain noTriton inconclusive
N#Cc1cnn2cc(-c3ncc(C(F)(F)F)cc3Cl)cnc12	none
CCN(CC)S(=O)(=O)c1ccc2c(c1)nc(CN(C)C(=O)Nc1ccc(C)c(F)c1)n2C	Cruzain noTriton inconclusive
O=c1ccc2cc(OC3OC(CO)C(O)C(O)C3O)c(O)cc2o1 (stereo not drawn)	Cruzain noTriton 12.6µM, Cruzain inh Det 7.94µM
O=C(COc1cc(Cl)ccc1Cl)Nc1ccc2c(c1)CCC2	Cruzain noTriton 25.1µM
COc1cccc(C(=O)NCC(=O)OCC(=O)Nc2cc(OC)c([N+](=O)[O-])cc2C)c1	Cruzain noTriton inconclusive, Cruzain inh Det 22.4µM
Cc1cccc(CSc2nc3ccncc3n2CC(=O)Nc2ccc(C)c(C)c2)c1	none
Cc1ccccc1OCCn1c(CCNC(=O)C(C)(C)C)nc2ccccc21	Cruzain noTriton inconclusive
CCOC(=O)N1CCC(NC(=O)c2cnn(-c3ccc(OC)cc3)c2C2CCN(C(=O)OC(C)(C)C)CC2)CC1	Cruzain noTriton inconclusive
Cc1noc(C)c1S(=O)(=O)Nc1ccc(C(=O)Nc2ccc(Br)cc2)cc1	none
COCCCNc1oc(/C=C/c2cc(OC)c(OC)c(OC)c2)nc1C#N	Cruzain noTriton 20µM, Cruzain inh Det 25µM
COc1cc(/C=C(/C#N)c2nc3ccccc3[nH]2)ccc1Oc1ncccc1[N+](=O)[O-]	Cruzain noTriton inconclusive
COc1cc2c(cc1OC)[C@H](C)N(CC1C(=O)O[C@@H]3C[C@@]4(C)CCC[C@H](C)[C@@]45OC5[C@H]13)CC2 (stereo partly drawn)	none
CCCCOc1ccc(C(=O)NCCc2sc3nc(-c4ccc(OC)cc4)nn3c2C)cc1	none
N#Cc1c[nH]n2c(NC3CCCC3)c(-c3cccc(Br)c3)nc12	Cruzain noTriton inconclusive
O=S(=O)(c1ccc(Br)cc1)N1CCn2c(nc3ccccc32)C1	Cruzain noTriton 5.01µM
CC(C)[C@@H](CC(=O)N[C@@H]1CCCC[C@H]1C(=O)N[C@H](CC(=O)N[C@@H](CCC(=O)O)CC(=O)O)Cc1ccccc1)NC(=O)C[C@H](CO)NC(=O)[C@@H]1CCCC[C@H]1N	none
N#Cc1ccsc1NC(=O)CSc1ncn[nH]1	none
CC1CCCCC12NC(=O)N(CC(=O)Nc1sc3c(c1C(N)=O)CCC3)C2=O (stereo not drawn)	none
CCn1c(=O)n(-c2ccc(C)c(F)c2)c(=O)c2sc3ccccc3c21	none
O=S(=O)(c1ccc(Cl)c(Cl)c1)N1CCc2nc3ccccc3n2CC1	Cruzain noTriton 10µM
COc1ccc(C(=O)CCC(=O)Nc2ccccc2C)cc1	none
Cc1ccc2nc(/C(C#N)=C\c3ccc([N+](=O)[O-])o3)[nH]c2c1	Cruzain noTriton inconclusive
COc1ccc2[nH]cc(CCNc3ncncc3-c3ccccc3C)c2c1	none
CCc1nnc(NC(=O)c2ccc(S(=O)(=O)N3CCCCC3C)cc2)s1 (stereo not drawn)	none
COc1ccccc1NS(=O)(=O)c1cc(NC(=O)c2cccs2)ccc1N1CCCCC1	Cruzain noTriton 10µM
Cc1cc(=Nc2ccc3c(c2)c(N)cc(C)[n+]3C)nc(N)n1C	none
